The panel holds about 79,000 compounds, 15% with a hit somewhere; the sample as a whole holds those more often. Activity calls are given as the source filed them. No stated cut-off is given here; in the data, active means growth inhibition above about 70%; inactive means the rest.
Key:
[1] = NCI Yeast Anticancer Drug Screen. Data for the rad52 strain (AID 147);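 further: 0% = growth of vehicle-treated control cultures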; settings: S. cerevisiae rad52 mutant growth inhibition, hits give high values
Outline: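 The repair-mutant yeast strain was incubated with compounds, then growth was read and inhibition derived relative to vehicle.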

[2] = NCI Yeast Anticancer Drug Screen. Data for the wt1 strain (AID 149);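 further: 0% = growth of vehicle-treated wt1 cultures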; settings: S. cerevisiae wt1 strain (SPY 50644) growth inhibition, hits give high values
Outline: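 Vehicle-normalised growth inhibition; strain wt1; compound exposure.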

[3] = NCI Yeast Anticancer Drug Screen. Data for the rad50EPP+ strain (AID 151);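 further: 0% = growth of vehicle-treated control cultures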; settings: S. cerevisiae rad50 mutant strain, hits give high values
Outline: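 Vehicle-normalised growth inhibition; rad50EPP+ yeast strain, altered in DNA damage repair, compound-treated.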

[4] = NCI Yeast Anticancer Drug Screen. Data for the mgt1 strain (AID 153); settings: S. cerevisiae mgt1 mutant growth inhibition, hits give high values
Outline: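 Vehicle-normalized growth inhibition is determined in mgt1 yeast, a strain selected for a defined alteration in DNA repair or cell cycle control.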

[5] = NCI Yeast Anticancer Drug Screen. Data for the rad50 strain (AID 155);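 further: 0% = growth of vehicle-only cultures of the same strain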; settings: S. cerevisiae rad50 strain growth inhibition, hits give high values
Outline: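 A DNA repair-deficient yeast mutant serves as the test organism; compound-induced growth inhibition is calculated against vehicle-treated cells.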

[6] = NCI Yeast Anticancer Drug Screen. Data for the mec2-1 strain (AID 157); settings: S. cerevisiae mec2-1 strain, hits give high values
Outline: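 Mutant yeast (mec2-1) grown with compound; growth inhibition relative to vehicle control reported.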

[7] = NCI Yeast Anticancer Drug Screen. Data for the rad14 strain (AID 159);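 further: 0% = growth of vehicle-treated control cultures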; settings: S. cerevisiae rad14 strain growth inhibition, hits give high values
Outline: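 Vehicle-treated cultures served as the baseline for growth inhibition of a DNA repair-mutant yeast strain exposed to each compound.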

[8] = NCI Yeast Anticancer Drug Screen. Data for the sgs1 mgt1 strain (AID 161);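 further: 0% = growth of cultures given vehicle only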; settings: S. cerevisiae sgs1 mgt1 strain, hits give high values
Outline: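 Growth of a repair-deficient yeast mutant was monitored after compound treatment and expressed as inhibition relative to vehicle-treated cultures.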

[9] = NCI Yeast Anticancer Drug Screen. Data for the CLN2oe strain (AID 163);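 further: 0% = growth of vehicle-only control cultures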; settings: S. cerevisiae CLN2oe strain, hits give high values
Outline: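 Compounds are applied to yeast harbouring a defined cell-cycle control change; reduced growth compared with vehicle-treated controls gives the value.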

[10] = NCI Yeast Anticancer Drug Screen. Data for the cln2 rad14 strain (AID 165);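 further: 0% = growth equal to vehicle treated cultures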; settings: S. cerevisiae cln2 rad14 strain, hits give high values
Outline: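 Readout is yeast growth inhibition versus vehicle-treated controls, using a strain with cln2 and rad14 alterations exposed to compound.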

[11] = NCI Yeast Anticancer Drug Screen. Data for the bub3 strain (AID 167); settings: S. cerevisiae bub3 mutant strain, hits give high values
Outline: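 Inhibition values come from growth of compound-treated mutant yeast normalised to vehicle-treated controls.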

[12] = NCI Yeast Anticancer Drug Screen. Data for the wt2 strain (AID 169);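 further: 0% = growth of vehicle-treated yeast cultures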; settings: S. cerevisiae wt2 strain growth inhibition, hits give high values
Outline: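 Against vehicle-treated controls, the growth of yeast exposed to each compound was compared, and the inhibition was recorded.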

[13] = NCI Yeast Anticancer Drug Screen. Data for the mlh1 strain (AID 171);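 further: 0% = growth of vehicle-treated control cultures of the same strain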; settings: S. cerevisiae mlh1 strain growth inhibition, hits give high values
Outline: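 Measured: yeast growth. Reference: vehicle-treated controls. Organism: strain with a defined alteration affecting DNA damage repair or cell cycle control, treated with compound.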

[14] = NCI Yeast Anticancer Drug Screen. Data for the sgs1 strain (AID 173);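 further: 0% = growth of vehicle-only control cultures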; settings: S. cerevisiae sgs1 mutant, hits give high values
Outline: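 Each compound was added to cultures of the altered yeast strain. Growth was recorded, and inhibition was derived by comparison with vehicle controls.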

[15] = NCI Yeast Anticancer Drug Screen. Data for the mlh1 rad18 strain (AID 175); settings: S. cerevisiae mlh1 rad18 strain growth inhibition, hits give high values
Outline: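 Genetically defined yeast (DNA repair-deficient) exposed to compounds; growth inhibition determined relative to vehicle.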

[16] = NCI Yeast Anticancer Drug Screen. Data for the rad18 strain (AID 177); settings: S. cerevisiae rad18 mutant growth inhibition, hits give high values
Outline: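 Vehicle-treated cultures served as the baseline for scoring compound-induced growth inhibition in DNA-repair-mutant yeast.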

[17] = at 5.0 µM (retest, dose inferred, filed as 0.5)
[18] = at 50.0 µM (retest, dose inferred, filed as 5.0)

Measured: growth inhibition

O=c1oc2ccccc2c(O)c1C(c1ccc2ccccc2c1)c1c(O)c2ccccc2oc1=O
inactive: [1]; at 1.2 µM -8% | [1]; at 3.7 µM 12% | [1]; at 11.0 µM 21% | [1]; at 33.0 µM 64% | [2]; at 1.2 µM -10% | [2]; at 3.7 µM 4% | [2]; at 11.0 µM 1% | [2]; at 33.0 µM 50% | [3]; at 1.2 µM 6% | [3]; at 3.7 µM 41% | [3]; at 11.0 µM 51% | [3]; at 33.0 µM 50% | [3]; at 100.0 µM 46% | [4]; at 1.2 µM 17% | [4]; at 3.7 µM 17% | [4]; at 11.0 µM 33% | [5]; at 1.2 µM 12% | [5]; at 3.7 µM 10% | [5]; [17] 47% | [5]; at 11.0 µM 17% | [5]; at 33.0 µM 58% | [6]; at 1.2 µM 10% | [6]; at 3.7 µM 15% | [6]; [17] 17% | [6]; at 11.0 µM 31% | [7]; at 1.2 µM 12% | [7]; at 3.7 µM 21% | [7]; at 11.0 µM 26% | [7]; at 33.0 µM 66% | [8]; [17] -24% | [8]; at 50.0 µM 46.1% | [9]; at 1.2 µM 7% | [9]; at 3.7 µM 21% | [9]; at 11.0 µM 27% | [10]; [17] 19% | [10]; at 50.0 µM 40.2% | [11]; at 1.2 µM 8% | [11]; at 3.7 µM -8% | [11]; [17] 10% | [11]; at 11.0 µM 22% | [11]; at 33.0 µM 55% | [11]; at 50.0 µM 28.4% | [12]; at 1.2 µM -25% | [12]; at 3.7 µM -21% | [12]; at 11.0 µM 38% | [13]; at 1.2 µM -1% | [13]; at 3.7 µM 20% | [13]; at 11.0 µM 33% | [14]; at 1.2 µM 27% | [14]; at 3.7 µM 30% | [14]; at 11.0 µM 36% | [15]; [17] 12% | [15]; [18] 40% | [16]; at 1.2 µM 10% | [16]; at 3.7 µM 7% | [16]; at 11.0 µM 33% | [16]; at 33.0 µM 55%
active: [1]; at 100.0 µM 97% | [2]; at 100.0 µM 98% | [4]; at 33.0 µM 83% | [4]; at 100.0 µM 98% | [5]; [18] 93% | [5]; at 50.0 µM 73.7% | [5]; at 100.0 µM 97% | [6]; at 33.0 µM 76% | [6]; [18] 78% | [6]; at 50.0 µM 86.5% | [6]; at 100.0 µM 98% | [7]; at 100.0 µM 99% | [8]; [18] 92% | [9]; at 33.0 µM 78% | [9]; at 100.0 µM 97% | [10]; [18] 96% | [11]; [18] 93% | [11]; at 100.0 µM 97% | [12]; at 33.0 µM 97% | [12]; at 100.0 µM 94% | [13]; at 33.0 µM 75% | [13]; at 100.0 µM 99% | [14]; at 33.0 µM 73% | [14]; at 100.0 µM 98% | [15]; at 50.0 µM 80% | [16]; at 100.0 µM 98%

CCCCCCCCCCCCCCCCP(=O)(O)OCC(N)C(=O)O (stereo unspecified)
inactive: [1]; at 1.2 µM -5% | [1]; at 3.7 µM -40% | [1]; at 11.0 µM -38% | [1]; at 33.0 µM -15% | [2]; at 1.2 µM -38% | [2]; at 3.7 µM -46% | [2]; at 11.0 µM -46% | [2]; at 33.0 µM -31% | [3]; at 1.2 µM 0% | [3]; at 3.7 µM -5% | [3]; at 11.0 µM 5% | [3]; at 33.0 µM 20% | [3]; at 100.0 µM 69% | [4]; at 1.2 µM 15% | [4]; at 3.7 µM 21% | [4]; at 11.0 µM 7% | [4]; at 33.0 µM 43% | [5]; at 1.2 µM -14% | [5]; at 3.7 µM -14% | [5]; [17] -19% | [5]; at 11.0 µM -39% | [5]; at 33.0 µM 6% | [5]; [18] 46% | [5]; at 50.0 µM 66.9% | [6]; at 1.2 µM -22% | [6]; at 3.7 µM -24% | [6]; [17] -11% | [6]; at 11.0 µM -25% | [6]; at 33.0 µM -20% | [6]; [18] 3% | [6]; at 50.0 µM 58.8% | [7]; at 1.2 µM -67% | [7]; at 3.7 µM -61% | [7]; at 11.0 µM -55% | [7]; at 33.0 µM -47% | [8]; [17] -11% | [8]; [18] 39% | [9]; at 1.2 µM 1% | [9]; at 3.7 µM -3% | [9]; at 11.0 µM 0% | [9]; at 33.0 µM -6% | [9]; at 100.0 µM -8% | [10]; [17] 23% | [10]; [18] 7% | [10]; at 50.0 µM 60.9% | [11]; at 1.2 µM -1% | [11]; at 3.7 µM 1% | [11]; [17] -9% | [11]; at 11.0 µM 0% | [11]; at 33.0 µM -1% | [11]; [18] -8% | [11]; at 50.0 µM 60.1% | [11]; at 100.0 µM -13% | [13]; at 1.2 µM -18% | [13]; at 3.7 µM -26% | [13]; at 11.0 µM -53% | [13]; at 33.0 µM 20% | [14]; at 1.2 µM -31% | [14]; at 3.7 µM -58% | [14]; at 11.0 µM -44% | [14]; at 33.0 µM 18% | [15]; [17] -34% | [15]; [18] 29% | [16]; at 1.2 µM -3% | [16]; at 3.7 µM -8% | [16]; at 11.0 µM -10% | [16]; at 33.0 µM 14%
active: [1]; at 100.0 µM 95% | [2]; at 100.0 µM 97% | [4]; at 100.0 µM 97% | [5]; at 100.0 µM 96% | [6]; at 100.0 µM 96% | [7]; at 100.0 µM 93% | [8]; at 50.0 µM 93.5% | [13]; at 100.0 µM 96% | [14]; at 100.0 µM 95% | [15]; at 50.0 µM 73.9% | [16]; at 100.0 µM 97%

O=S(=O)(O)c1ccc(Cl)cc1.[Cd]
inactive: [1]; at 1.2 µM 3% | [1]; at 3.7 µM 9% | [1]; at 11.0 µM 35% | [1]; at 33.0 µM 50% | [1]; at 100.0 µM 66% | [2]; at 1.2 µM 2% | [2]; at 3.7 µM 11% | [2]; at 11.0 µM 25% | [2]; at 33.0 µM 55% | [3]; at 1.2 µM 9% | [3]; at 3.7 µM 14% | [3]; at 11.0 µM 23% | [3]; at 33.0 µM 56% | [4]; at 1.2 µM 0% | [4]; at 3.7 µM 15% | [4]; at 11.0 µM 27% | [4]; at 33.0 µM 55% | [5]; at 1.2 µM -2% | [5]; at 3.7 µM 15% | [5]; [17] 25% | [5]; at 11.0 µM 47% | [5]; [18] 46% | [5]; at 50.0 µM 57.1% | [6]; at 1.2 µM -2% | [6]; at 3.7 µM 5%
active: [2]; at 100.0 µM 73% | [3]; at 100.0 µM 75% | [4]; at 100.0 µM 77% | [5]; at 33.0 µM 73% | [5]; at 100.0 µM 84%

From PubChem BioAssay (NCI)
